Assay outcomes from PubChem.
UHRF1 MBD2 ctr: UHRF1 methylated DNA binding inhibitors, primary screen, counter-screen for MBD2 inhibitor project, biochemical, TR-FRET, human UHRF1, single concentration. E3 ubiquitin-protein ligase UHRF1 (Homo sapiens), Q96T88. inhibition, % at 4.4 µM. hit rate 0.75% among 370,000. UHRF1 binding to methylated oligo. AID 687016, 2013; in the data active = inhibition above about 21%;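 also: UHRF1 SRA domain binding a hemimethylated CpG hairpin DNA probe; 0% = median of test compound wells and 100% = reference inhibitor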
rCAG binder: binders of r(CAG) RNA repeats, primary screen, biochemical, fluorescence | r(CAG) RNA repeat, TO-PRO-1 dye displacement fluorescence | inhibition, % at 3 µM | hit rate 1.3% among 370,000 | AID 651821, 2012;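 active = inhibition above the plate cutoff, the mean of all test compounds on that plate plus 3 SD, cut at about 35% in these data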;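 also: 0% = DMSO alone and 100% = 100 µM mitoxantrone as full dye displacement; higher means more dye released from RNA so lower well fluorescence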
PG9 Ab binder: binders of HIV-1 gp120 antibody PG9, primary screen, biochemical, TR-FRET | HIV-1 gp120 / PG9 antibody interaction | TR-FRET gp120-PG9 antibody binding | inhibition, % at 6.7 µM | hit rate 0.43% among 360,000 | AID 624416, 2012; in the data active = inhibition above about 8.5%
DNMT1 block: human DNMT1 methyltransferase inhibitors, primary screen, biochemical, molecular beacon, fluorescence, HinP1I cleavage, uHTS | DNA (cytosine-5)-methyltransferase 1 (Homo sapiens), P26358 | inhibition (reported as % activation of signal), % at 10 µM | hit rate 0.83% among 360,000; in the data active = inhibition above about 50%
Target sequence (P26358 504-1616 limits assumed): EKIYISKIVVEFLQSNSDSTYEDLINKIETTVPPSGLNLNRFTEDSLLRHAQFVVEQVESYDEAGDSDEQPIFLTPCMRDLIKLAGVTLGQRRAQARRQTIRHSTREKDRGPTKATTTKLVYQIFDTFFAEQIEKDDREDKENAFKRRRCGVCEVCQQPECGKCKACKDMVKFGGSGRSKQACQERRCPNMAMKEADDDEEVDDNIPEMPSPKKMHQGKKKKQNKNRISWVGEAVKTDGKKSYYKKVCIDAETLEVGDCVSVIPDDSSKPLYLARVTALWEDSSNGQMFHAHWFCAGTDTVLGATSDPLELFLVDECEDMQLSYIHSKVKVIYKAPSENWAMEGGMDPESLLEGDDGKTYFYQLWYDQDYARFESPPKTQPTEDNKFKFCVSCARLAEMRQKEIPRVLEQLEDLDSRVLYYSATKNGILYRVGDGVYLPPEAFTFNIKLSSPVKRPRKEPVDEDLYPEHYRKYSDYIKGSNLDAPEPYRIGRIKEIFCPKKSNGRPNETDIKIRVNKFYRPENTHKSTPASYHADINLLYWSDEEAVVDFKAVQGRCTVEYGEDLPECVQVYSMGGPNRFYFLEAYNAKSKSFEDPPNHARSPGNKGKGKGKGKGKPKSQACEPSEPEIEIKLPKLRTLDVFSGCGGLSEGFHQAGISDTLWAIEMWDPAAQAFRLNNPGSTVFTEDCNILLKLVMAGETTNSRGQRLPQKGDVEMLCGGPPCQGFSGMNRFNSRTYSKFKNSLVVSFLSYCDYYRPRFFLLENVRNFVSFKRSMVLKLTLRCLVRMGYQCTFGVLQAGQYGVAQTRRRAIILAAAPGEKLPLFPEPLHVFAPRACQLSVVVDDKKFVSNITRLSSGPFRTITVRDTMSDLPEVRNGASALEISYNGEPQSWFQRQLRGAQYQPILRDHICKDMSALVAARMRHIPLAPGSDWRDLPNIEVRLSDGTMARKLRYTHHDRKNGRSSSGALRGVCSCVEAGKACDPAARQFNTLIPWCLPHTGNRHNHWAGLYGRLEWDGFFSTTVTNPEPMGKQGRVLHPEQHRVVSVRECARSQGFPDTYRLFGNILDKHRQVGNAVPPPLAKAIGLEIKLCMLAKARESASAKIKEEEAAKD
MBD2 DNA inh: inhibitors of MBD2 binding to methylated DNA, primary screen, biochemical, TR-FRET, DNA-binding domain, human; Methyl-CpG-binding domain protein 2 (Homo sapiens), Q9UBB5; MBD2 binding to methylated oligonucleotide; inhibition, % at 4.4 µM; hit rate 0.31% among 370,000; AID 686964, 2013; in the data active = inhibition above about 13%
LEDGF integ inh: blockers of LEDGF/p75-dependent integrase strand transfer – biochemical, TR-FRET, high throughput, primary screen; HIV-1 integrase (with human LEDGF/p75); TR-FRET IN-LEDGF/p75 DNA integration, Eu/Cy5; inhibition, % at 3.7 µM; hit rate 0.64% among 370,000; AID 743269, 2014;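 active = inhibition above the screen-wide mean plus 3 SD, cut at about 13% in these data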;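 also: signal is the Cy5 over europium emission ratio at 671 and 618 nm; 0% = plate median of compound wells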
Beacon interf DR: spectral interference with molecular beacon fluorescence, dose response, artefact control for DNMT1 inhibitor project, biochemical, fluorescent molecular beacon; shares compounds with DNMT1 block; spectral interference counter-screen; IC50, µM; 200 tested, under 10 active; AID 602382, 2012; call rule not given here
DNMT1 confirm: DNMT1 methyltransferase inhibitor retest, confirmation, biochemical, molecular beacon, fluorescence, single concentration | inhibition, % at 10 µM | DNMT1 molecular beacon HinP1I cleavage | hit rate 8% among 2,300 | shares compounds with DNMT1 block;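 active = average inhibition of at least 30% in the single-concentration confirmation test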
DNMT1 interf: counter-screen for DNMT1 inhibitors: spectral interference; shares compounds with DNMT1 block; DNMT1 molecular beacon spectral interference counterscreen, fluorescence 485/520; activation (fluorescence interference), % at 10 µM; hit rate 1% among 2,300; AID 602387;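 active = activation of at least 30% at 10 µM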;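 also: DNMT1 catalytic domain with a HinP1I cleavage step and a FAM/dabcyl DNA beacon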
* hit, by the source's call; . = not tested or not shown. A selection: hits, their analogues and other compounds. The true share with any hit is near 3.5%.

SMILES	UHRF1 MBD2 ctr	rCAG binder	PG9 Ab binder	DNMT1 block	MBD2 DNA inh	LEDGF integ inh	DNMT1 confirm	DNMT1 interf	others
CCCSc1nc2c(c(=O)[nH]c(=O)n2C)n1Cc1ccc(C)cc1	5	8	0	54*	0	-4	0	1
O=[N+]([O-])c1ccc(Cn2cc(-c3cccc(C(F)(F)F)c3)nn2)cc1	1	-1	-3	6	-3	1	.	.
Cc1cc2oc(=O)cc(-c3cc4ccccc4o3)c2cc1O	-1	31	-1	81*	2	0	1	1
Cn1c(N)c(C(=O)CSc2nnc(-c3c[nH]c4ccccc34)n2C2CC2)c(=O)[nH]c1=O	15	3	0	4	0	4	.	.
Nc1ccc(C(=O)Nc2ccccc2C(=O)O)cc1	1	12	-2	2	0	-2	.	.
CCOc1ccc(NC(=S)NC(=O)/C=C/c2ccc(C)cc2)c([N+](=O)[O-])c1	0	1	-2	53*	-2	-1	2	-4
Cc1cc(C)c(S(=O)(=O)c2ccc(F)cc2C)c(Cl)n1	0	-4	0	3	3	1	.	.
CCC1Cc2[nH]c(=S)[nH]c(=O)c2C(c2ccc(F)cc2)O1 (stereo not given)	-1	4	0	2	-2	3	.	.
CCc1ccc(C(=O)COC(=O)c2cc([N+](=O)[O-])ccc2NCCO)cc1	4	13	-2	90*	2	3	5	7
COc1ccc(CC(=O)Nc2ccc(-c3noc(-c4ccc(Cl)cc4)n3)cc2)cc1	-1	3	-1	51*	1	-1	4	-5
COc1ccc(C(C)(NC(C)=O)c2nc(-c3cccc(C#N)c3)cs2)cc1 (stereo not given)	-1	2	1	3	0	1	.	.
COc1ccccc1NC(=O)c1ccccc1Nc1ccccc1	-4	-2	-3	-2	-2	3	.	.
O=C1NN(c2ccccc2)C(=O)/C1=C/c1ccc(-c2ccc(C(=O)O)cc2)o1	19	34	-9	78*	7	5	30	-1	Beacon interf DR=>99
Cc1ccc(-n2c(C)cc(/C=N/NC(=O)CC3(C)OCCO3)c2C)c(C)c1	0	3	1	-9	2	-1	.	.
COCCN1C(=O)C(=O)/C(=C(/O)c2cccc(OC)c2)C1c1ccco1 (stereo not given)	4	-4	0	75*	-3	0	7	4
O=C(COC(=O)/C=C/c1ccc(Br)o1)Nc1ccc2[nH]c(=O)[nH]c2c1	0	3	-1	82*	-3	2	14	2
CCCC(=O)Nc1nc(C)c(-c2csc(Nc3cc(OC)ccc3OC)n2)s1	-3	22	-2	-41	0	2	.	.
CC(C)N1CC2(CC(c3ccccc3F)=NO2)CN1C(=O)c1ccc(C(C)(C)C)cc1 (stereo not given)	1	1	1	0	0	0	.	.
O=C(Cc1c[nH]c2ccccc12)Nc1ccc(Nc2cccnc2)c(-c2ccc(Cl)c(Cl)c2)c1	-5	15	0	.	-2	-1	.	.
COC(=O)c1c(C)[nH]c(C(=O)CN2C(=O)NC3(CCOc4ccccc43)C2=O)c1C (stereo not given)	-2	3	-2	-3	-3	1	.	.
N#Cc1nnn(-c2ccc(Cl)cc2)c1N	.	.	.	90*	.	.	0	1
